Tests used:
Assay in all cases: DAPPL (digital affinity profiling via proximity ligation, sequencing); 10 mM Tris-HCl pH 7.5, 50 mM NaCl, 1 mM DTT, 4% glycerol, room temperature, 30 min; GST-TFs on glutathione beads, 16-mer random dsDNA library, 0.1% formaldehyde crosslink after washing; high values mean tight binding
FEV = molecular target: T1, FEV (Homo sapiens, UniProt Q99581 1-238); settings: protein: recombinant; tags: N-terminal GST; dsDNA, one strand shown
T1 sequence: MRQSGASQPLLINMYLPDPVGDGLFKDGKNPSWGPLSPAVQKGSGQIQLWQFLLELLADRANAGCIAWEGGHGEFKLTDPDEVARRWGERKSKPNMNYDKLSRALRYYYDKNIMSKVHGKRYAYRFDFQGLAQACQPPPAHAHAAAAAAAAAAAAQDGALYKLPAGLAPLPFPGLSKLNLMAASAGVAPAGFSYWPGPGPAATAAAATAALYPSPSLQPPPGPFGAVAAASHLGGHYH
In short: (§1)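 Yeast served to express human transcription factors as GST fusions, which were then captured on glutathione beads and labelled with DNA barcodes. Pooled with a tag-only sample, they were incubated with 200 nmole of a 16-mer random double-stranded DNA library for 30 min at room temperature in Tris/NaCl/DTT/glycerol buffer, washed, crosslinked with 0.1% formaldehyde, ligated by proximity, amplified by PCR and sequenced. Dividing each hexamer's read frequency for a factor by its frequency for the tag-only sample gives the binding signal.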

ETV5 = ETV5 (Homo sapiens, UniProt P41161 1-510); settings: protein: recombinant; tags: N-terminal GST; dsDNA, one strand shown
Sequence of ETV5 (P41161 whole entry): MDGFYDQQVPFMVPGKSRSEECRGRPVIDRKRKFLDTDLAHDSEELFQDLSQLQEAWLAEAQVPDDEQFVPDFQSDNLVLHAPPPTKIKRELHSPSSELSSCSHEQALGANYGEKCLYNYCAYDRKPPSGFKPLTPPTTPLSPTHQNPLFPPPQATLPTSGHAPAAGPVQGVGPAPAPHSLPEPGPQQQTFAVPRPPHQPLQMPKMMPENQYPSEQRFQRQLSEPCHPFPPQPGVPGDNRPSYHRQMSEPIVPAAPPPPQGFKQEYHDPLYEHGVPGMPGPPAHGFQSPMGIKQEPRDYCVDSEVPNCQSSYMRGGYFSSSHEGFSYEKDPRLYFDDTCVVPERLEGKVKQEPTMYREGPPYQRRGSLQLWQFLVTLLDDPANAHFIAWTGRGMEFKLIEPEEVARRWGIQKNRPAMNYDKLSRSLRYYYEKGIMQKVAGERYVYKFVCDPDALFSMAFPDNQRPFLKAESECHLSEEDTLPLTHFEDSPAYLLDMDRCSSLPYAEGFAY
In short: as §1

HSF1 = HSF1 (Homo sapiens, UniProt Q00613 1-529); settings: protein: recombinant; tags: N-terminal GST; chain copies: 3; dsDNA, one strand shown
Sequence of HSF1 (Q00613 whole entry): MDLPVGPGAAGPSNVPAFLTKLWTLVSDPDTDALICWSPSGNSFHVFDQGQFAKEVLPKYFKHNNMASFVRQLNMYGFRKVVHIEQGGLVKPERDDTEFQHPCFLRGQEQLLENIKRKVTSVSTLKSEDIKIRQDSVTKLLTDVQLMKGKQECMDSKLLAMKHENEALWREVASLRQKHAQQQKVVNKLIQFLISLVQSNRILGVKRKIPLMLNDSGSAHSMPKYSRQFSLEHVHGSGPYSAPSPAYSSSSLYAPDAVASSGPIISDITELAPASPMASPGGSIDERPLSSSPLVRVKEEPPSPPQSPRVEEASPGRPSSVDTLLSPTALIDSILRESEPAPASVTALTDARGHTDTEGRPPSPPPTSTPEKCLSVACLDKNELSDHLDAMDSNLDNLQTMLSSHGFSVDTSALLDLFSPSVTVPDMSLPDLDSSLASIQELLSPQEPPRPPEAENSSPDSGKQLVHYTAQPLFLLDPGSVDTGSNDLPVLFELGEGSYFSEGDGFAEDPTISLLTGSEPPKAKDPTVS
In short: as §1

SPIC = molecular target: T2, SPIC (Homo sapiens, UniProt Q8N5J4 1-248); settings: protein: recombinant; tags: N-terminal GST; dsDNA, one strand shown
T2 sequence: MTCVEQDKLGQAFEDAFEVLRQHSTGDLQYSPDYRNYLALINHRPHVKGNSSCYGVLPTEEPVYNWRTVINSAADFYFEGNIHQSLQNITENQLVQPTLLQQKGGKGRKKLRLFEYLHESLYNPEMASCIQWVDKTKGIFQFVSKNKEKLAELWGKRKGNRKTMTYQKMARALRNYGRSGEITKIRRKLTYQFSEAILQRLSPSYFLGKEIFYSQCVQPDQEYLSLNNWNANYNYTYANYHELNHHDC
In short: as §1

ELF4 = ELF4 (Homo sapiens, UniProt Q99607 1-663); settings: protein: recombinant; tags: N-terminal GST; dsDNA, one strand shown
Sequence of ELF4 (Q99607 whole entry): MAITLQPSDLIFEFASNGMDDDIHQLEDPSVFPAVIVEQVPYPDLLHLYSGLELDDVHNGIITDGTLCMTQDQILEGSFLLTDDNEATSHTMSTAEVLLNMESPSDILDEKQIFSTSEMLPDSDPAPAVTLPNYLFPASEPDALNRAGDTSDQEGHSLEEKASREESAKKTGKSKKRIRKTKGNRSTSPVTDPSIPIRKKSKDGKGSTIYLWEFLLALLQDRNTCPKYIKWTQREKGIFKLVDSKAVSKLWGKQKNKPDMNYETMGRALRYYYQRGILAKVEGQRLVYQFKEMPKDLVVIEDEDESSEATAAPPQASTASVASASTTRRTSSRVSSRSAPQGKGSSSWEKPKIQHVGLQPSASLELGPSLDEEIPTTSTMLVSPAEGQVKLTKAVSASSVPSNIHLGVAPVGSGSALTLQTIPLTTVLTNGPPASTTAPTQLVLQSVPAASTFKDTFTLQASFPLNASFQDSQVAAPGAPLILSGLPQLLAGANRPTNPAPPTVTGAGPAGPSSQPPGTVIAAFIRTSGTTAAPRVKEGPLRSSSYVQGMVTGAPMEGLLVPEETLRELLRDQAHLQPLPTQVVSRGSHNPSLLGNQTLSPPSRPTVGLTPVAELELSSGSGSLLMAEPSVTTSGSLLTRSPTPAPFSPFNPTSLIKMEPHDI
In short: as §1

ELK4 = molecular target: T3, ELK4 (Homo sapiens, UniProt P28324-2 1-405); settings: protein: recombinant; tags: N-terminal GST; dsDNA, one strand shown
T3 sequence: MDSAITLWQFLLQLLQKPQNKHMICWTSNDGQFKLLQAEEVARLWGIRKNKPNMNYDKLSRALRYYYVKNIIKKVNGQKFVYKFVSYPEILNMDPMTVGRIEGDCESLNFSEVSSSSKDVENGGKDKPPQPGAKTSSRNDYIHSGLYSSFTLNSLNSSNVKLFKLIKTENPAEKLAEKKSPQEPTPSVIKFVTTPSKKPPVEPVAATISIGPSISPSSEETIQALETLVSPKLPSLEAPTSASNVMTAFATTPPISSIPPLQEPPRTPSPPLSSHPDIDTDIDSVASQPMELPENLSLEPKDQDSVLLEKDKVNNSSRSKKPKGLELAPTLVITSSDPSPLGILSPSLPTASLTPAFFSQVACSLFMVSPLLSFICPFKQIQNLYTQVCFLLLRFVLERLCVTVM
In short: as §1

ETV2 = molecular target: T4, ETV2 (Homo sapiens, UniProt O00321 1-342); settings: protein: recombinant; tags: N-terminal GST; dsDNA, one strand shown
T4 sequence: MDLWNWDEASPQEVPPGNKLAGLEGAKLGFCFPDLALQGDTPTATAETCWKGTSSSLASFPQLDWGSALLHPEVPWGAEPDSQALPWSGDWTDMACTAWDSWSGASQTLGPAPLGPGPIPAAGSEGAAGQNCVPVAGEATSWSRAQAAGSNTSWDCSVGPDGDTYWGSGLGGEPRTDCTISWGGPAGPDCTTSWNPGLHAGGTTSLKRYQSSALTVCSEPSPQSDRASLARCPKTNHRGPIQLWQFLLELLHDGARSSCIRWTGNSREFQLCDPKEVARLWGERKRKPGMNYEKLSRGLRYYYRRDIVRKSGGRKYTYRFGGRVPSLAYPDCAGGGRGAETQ
In short: as §1

ELF3 = molecular target: T5, ELF3 (Homo sapiens, UniProt P78545 1-371); settings: protein: recombinant; tags: N-terminal GST; dsDNA, one strand shown
T5 sequence: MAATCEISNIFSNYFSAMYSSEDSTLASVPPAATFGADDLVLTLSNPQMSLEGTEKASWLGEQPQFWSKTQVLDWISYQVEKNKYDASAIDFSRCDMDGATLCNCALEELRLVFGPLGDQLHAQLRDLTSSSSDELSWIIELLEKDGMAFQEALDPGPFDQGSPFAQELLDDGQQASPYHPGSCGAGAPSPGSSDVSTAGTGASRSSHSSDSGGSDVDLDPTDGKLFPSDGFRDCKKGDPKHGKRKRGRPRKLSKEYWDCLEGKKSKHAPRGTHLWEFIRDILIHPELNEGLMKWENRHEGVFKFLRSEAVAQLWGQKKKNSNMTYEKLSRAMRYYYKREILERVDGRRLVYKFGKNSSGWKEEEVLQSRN
In short: as §1

ETV1 = ETV1 (Homo sapiens, UniProt P50549 1-477); settings: protein: recombinant; tags: N-terminal GST; dsDNA, one strand shown
Sequence of ETV1 (P50549 whole entry): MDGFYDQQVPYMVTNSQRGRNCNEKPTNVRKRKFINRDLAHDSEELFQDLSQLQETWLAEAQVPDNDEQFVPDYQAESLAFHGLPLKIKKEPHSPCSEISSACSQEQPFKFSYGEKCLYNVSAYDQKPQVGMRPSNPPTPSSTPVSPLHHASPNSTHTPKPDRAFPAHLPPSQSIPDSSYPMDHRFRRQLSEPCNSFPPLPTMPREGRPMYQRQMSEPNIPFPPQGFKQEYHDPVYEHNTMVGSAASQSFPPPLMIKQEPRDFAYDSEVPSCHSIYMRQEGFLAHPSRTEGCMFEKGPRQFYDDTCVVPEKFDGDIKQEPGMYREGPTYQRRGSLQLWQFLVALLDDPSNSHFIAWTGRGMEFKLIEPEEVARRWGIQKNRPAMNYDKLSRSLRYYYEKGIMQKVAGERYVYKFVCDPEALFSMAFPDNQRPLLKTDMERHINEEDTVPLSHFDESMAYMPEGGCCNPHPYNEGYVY
In short: as §1

ERF = molecular target: T6, ERF (Homo sapiens, UniProt P50548 1-548); settings: protein: recombinant; tags: N-terminal GST; dsDNA, one strand shown
T6 sequence: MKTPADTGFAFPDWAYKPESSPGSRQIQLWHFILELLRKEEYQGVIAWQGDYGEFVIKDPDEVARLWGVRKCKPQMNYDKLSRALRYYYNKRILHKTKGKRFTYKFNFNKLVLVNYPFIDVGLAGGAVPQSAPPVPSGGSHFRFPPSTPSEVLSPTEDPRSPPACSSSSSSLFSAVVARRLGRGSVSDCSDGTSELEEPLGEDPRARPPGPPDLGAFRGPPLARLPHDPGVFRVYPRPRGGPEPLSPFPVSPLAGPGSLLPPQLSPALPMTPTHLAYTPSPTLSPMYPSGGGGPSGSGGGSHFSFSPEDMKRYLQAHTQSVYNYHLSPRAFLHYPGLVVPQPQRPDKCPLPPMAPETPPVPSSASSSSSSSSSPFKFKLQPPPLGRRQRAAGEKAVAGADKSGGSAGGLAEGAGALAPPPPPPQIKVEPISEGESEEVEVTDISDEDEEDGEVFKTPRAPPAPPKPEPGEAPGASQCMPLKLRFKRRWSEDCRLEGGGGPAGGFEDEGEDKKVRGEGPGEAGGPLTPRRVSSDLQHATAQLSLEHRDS
In short: as §1

ETV3L = molecular target: T7, ETV3L (Homo sapiens, UniProt Q6ZN32 1-361); settings: protein: recombinant; tags: N-terminal GST; dsDNA, one strand shown
T7 sequence: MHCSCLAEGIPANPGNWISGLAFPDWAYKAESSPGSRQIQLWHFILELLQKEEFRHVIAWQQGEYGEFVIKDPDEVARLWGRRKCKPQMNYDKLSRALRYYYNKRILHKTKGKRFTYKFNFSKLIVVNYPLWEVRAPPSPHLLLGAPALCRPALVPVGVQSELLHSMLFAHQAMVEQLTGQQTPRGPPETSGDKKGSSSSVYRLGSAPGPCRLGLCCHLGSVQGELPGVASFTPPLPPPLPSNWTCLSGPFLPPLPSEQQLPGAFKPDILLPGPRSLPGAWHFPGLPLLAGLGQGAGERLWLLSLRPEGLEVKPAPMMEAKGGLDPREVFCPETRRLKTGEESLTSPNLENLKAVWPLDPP
In short: as §1

ETS2 = molecular target: T8, ETS2 (Homo sapiens, UniProt P15036 1-469); settings: protein: recombinant; tags: N-terminal GST; dsDNA, one strand shown
T8 sequence: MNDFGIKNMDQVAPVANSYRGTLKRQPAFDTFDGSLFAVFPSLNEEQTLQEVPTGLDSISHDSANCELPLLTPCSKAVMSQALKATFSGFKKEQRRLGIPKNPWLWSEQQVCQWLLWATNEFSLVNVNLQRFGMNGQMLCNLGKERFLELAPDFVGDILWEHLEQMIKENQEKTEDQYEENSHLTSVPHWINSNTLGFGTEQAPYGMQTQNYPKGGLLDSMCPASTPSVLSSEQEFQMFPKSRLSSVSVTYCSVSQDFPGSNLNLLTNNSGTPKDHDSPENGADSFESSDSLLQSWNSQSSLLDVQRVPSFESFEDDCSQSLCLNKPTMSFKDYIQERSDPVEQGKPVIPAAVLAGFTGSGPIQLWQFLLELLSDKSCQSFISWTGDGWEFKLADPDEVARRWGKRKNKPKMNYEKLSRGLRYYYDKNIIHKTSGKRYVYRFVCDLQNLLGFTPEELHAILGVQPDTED
In short: as §1

ETV7 = molecular target: T9, ETV7 (Homo sapiens, UniProt Q9Y603 1-341); settings: protein: recombinant; tags: N-terminal GST; dsDNA, one strand shown
T9 sequence: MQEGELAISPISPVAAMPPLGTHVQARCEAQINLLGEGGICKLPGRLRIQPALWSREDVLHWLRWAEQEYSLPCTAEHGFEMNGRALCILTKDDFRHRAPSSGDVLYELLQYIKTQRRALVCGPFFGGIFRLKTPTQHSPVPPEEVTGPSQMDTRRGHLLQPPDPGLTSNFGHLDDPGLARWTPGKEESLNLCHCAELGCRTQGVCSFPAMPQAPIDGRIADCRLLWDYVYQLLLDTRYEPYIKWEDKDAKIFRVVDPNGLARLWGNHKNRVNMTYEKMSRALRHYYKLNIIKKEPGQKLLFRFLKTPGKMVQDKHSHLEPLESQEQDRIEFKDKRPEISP
In short: as §1

ELF5 = molecular target: T10, ELF5 (Homo sapiens, UniProt Q9UKW6-2 1-255); settings: protein: recombinant; tags: N-terminal GST; dsDNA, one strand shown
T10 sequence: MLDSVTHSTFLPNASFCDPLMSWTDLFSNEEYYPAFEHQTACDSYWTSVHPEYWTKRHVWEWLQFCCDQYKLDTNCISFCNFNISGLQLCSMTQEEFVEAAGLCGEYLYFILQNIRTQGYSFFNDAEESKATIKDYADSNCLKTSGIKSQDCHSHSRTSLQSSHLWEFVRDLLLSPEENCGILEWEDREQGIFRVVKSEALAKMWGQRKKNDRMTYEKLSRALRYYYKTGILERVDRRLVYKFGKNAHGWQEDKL
In short: as §1

ETV3 = molecular target: T11, ETV3 (Homo sapiens, UniProt P41162-2 1-143); settings: protein: recombinant; tags: N-terminal GST; dsDNA, one strand shown
T11 sequence: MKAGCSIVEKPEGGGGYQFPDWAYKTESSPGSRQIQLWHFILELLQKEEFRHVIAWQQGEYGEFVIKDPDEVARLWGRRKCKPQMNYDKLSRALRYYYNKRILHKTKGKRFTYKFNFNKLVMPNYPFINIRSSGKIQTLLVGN
In short: as §1

ETV6 = ETV6 (Homo sapiens, UniProt P41212 1-452); settings: protein: recombinant; tags: N-terminal GST; dsDNA, one strand shown
Sequence of ETV6 (P41212 whole entry): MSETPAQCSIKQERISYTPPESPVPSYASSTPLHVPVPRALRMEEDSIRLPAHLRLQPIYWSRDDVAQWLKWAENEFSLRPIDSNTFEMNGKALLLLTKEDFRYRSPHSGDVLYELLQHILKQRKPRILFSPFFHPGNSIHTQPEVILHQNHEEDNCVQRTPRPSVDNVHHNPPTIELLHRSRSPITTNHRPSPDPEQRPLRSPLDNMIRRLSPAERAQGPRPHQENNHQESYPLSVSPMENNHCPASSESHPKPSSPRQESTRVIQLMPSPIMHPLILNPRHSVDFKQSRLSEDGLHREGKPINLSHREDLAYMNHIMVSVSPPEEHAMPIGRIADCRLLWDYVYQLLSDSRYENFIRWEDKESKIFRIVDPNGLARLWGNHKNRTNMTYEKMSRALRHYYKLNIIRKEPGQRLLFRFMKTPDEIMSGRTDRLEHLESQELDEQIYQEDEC
In short: as §1

## GAAAAA
FEV
  binding signal: 1.09 fold enrichment (6-mer frequency, TF over GST control)
ETV5
  binding signal: 1.13 fold enrichment (6-mer frequency, TF over GST control)
HSF1
  binding signal: 1.41 fold enrichment (6-mer frequency, TF over GST control)
SPIC
  binding signal: 1.15 fold enrichment (6-mer frequency, TF over GST control)
ELF4
  binding signal: 1.17 fold enrichment (6-mer frequency, TF over GST control)
ELK4
  binding signal: 1.09 fold enrichment (6-mer frequency, TF over GST control)
ETV2
  binding signal: 1.15 fold enrichment (6-mer frequency, TF over GST control)
ELF3
  binding signal: 1.2 fold enrichment (6-mer frequency, TF over GST control)
ETV1
  binding signal: 1.09 fold enrichment (6-mer frequency, TF over GST control)
ERF
  binding signal: 1.08 fold enrichment (6-mer frequency, TF over GST control)
ETV3L
  binding signal: 1.16 fold enrichment (6-mer frequency, TF over GST control)
ETS2
  binding signal: 1.2 fold enrichment (6-mer frequency, TF over GST control)
ETV7
  binding signal: 1.16 fold enrichment (6-mer frequency, TF over GST control)
ELF5
  binding signal: 1.22 fold enrichment (6-mer frequency, TF over GST control)
ETV3
  binding signal: 1.09 fold enrichment (6-mer frequency, TF over GST control)
ETV6
  binding signal: 1.17 fold enrichment (6-mer frequency, TF over GST control)
